Compound activity: PubChem, several laboratories
Compounds with a hit are over-represented: about 28% of the library has one in this group of screens.
CYP2C19 inhib: blockers of cytochrome P450 2C19 activity – biochemical, luminescence, ADME assay, primary screen | inhibition, % at 5 µM | P33261 | CYP2C19 Supersomes, luciferin-H EGE luminescence, 30 min | 96,000 compounds, 21% hits | AID 778, 2007;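 active = CYP2C19 inhibition above a set limit at 5 µM in the primary screen, cut at about 50% in these data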;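 also: plate controls were negative control wells for no effect and 2.5 mM tranylcypromine positive control for full effect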
D1 allo mod: D1 CRE-luciferase signal change, two-sided – cell-based, HEK293 D1, dopamine EC30, D1 allosteric modulator project, primary screen. D(1A) dopamine receptor (Homo sapiens), P21728. dopamine EC30 potentiation; actives deviate in either direction. B-score at 10 µM. 58,000 compounds, 5.9% hits;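 active = luminescence count or its row- and column-corrected plate score outside the 99.7% band of the plate's sample wells, on either side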
Target sequence (P21728 whole entry, looked up): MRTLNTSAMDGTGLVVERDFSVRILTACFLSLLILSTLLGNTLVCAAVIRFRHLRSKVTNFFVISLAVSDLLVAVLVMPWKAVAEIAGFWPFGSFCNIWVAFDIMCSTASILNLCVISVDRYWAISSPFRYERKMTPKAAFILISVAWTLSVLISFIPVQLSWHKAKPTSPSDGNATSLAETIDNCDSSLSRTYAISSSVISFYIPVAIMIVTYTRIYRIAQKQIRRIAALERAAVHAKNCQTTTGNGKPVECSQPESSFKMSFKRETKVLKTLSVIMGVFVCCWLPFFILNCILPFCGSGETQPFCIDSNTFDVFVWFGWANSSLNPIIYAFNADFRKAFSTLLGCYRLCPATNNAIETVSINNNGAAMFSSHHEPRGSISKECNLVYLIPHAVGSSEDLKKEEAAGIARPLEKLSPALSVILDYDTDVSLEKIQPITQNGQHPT
hDAT+cocaine: changed hDAT dopamine uptake under cocaine IC80, either direction, primary screen, cocaine antagonist project, cell-based, LLC-PK1 hDAT, [14C]-dopamine uptake, MLSMR | B-score at 10 µM | LLC-PK1 hDAT cells, [14C]-dopamine uptake with cocaine IC80; actives deviate in either direction | 110,000 compounds, 1.3% hits | AID 449768, 2010;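 active = Z score or B-score, a plate-position-corrected score, falls beyond the plate's 99.7% confidence bounds, in either direction; inactive = both scores lie inside the 99.7% bounds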;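 also: scored against the spread of the other compound wells on the same plate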
CYP2C9 inhib: blockers of cytochrome P450 2C9 activity – biochemical, luminescence, ADME assay, primary screen; inhibition, % at 5 µM; AID 777, 2007; P11712; CYP2C9 Supersomes, luciferin-H conversion; 96,000 compounds, 20% hits;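 active = blocking of liver enzyme CYP2C9 beyond about 50% at 5 µM, limit read from the data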
CYP2C9 activ: human CYP2C9 activators, primary screen, biochemical, luminescence. Cytochrome P450 2C9 (Homo sapiens), P11712. recombinant CYP2C9, luciferin-H conversion; active compounds read high; factor 1 = untreated enzyme, 0 = blocked. activation factor at 5 µM. 96,000 compounds, 1.4% hits. AID 1024, 2008;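 active = activation factor of 2 or more for CYP2C9 at a 5 µM dose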;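 also: 0 = sulfaphenazole-blocked wells and 1 = vehicle-only wells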
CYP2C19 act: human CYP2C19 activators, primary screen, biochemical, luminescence; Cytochrome P450 2C19 (Homo sapiens), P33261; recombinant CYP2C19, luciferin-H EGE luminescence; active compounds read high; 0 = fully inhibited enzyme, 1 = untreated enzyme; activation factor at 5 µM; 96,000 tested, under 10 active;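 active = activation factor of at least 2 at 5 µM in the primary screen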;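 also: 0 = wells with 2.5 mM tranylcypromine and 1 = vehicle-only wells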
Active calls of the source: *.

How did CCOC(=O)c1cnc(SCC(=O)Nc2ccccc2N2CCOCC2)nc1N do in these assays?
D1 allo mod: 2.9

What do the screens show for `CC(=O)c1ccc(NC(=O)CSC(C)C)cc1`?
CYP2C19 inhib: 9; D1 allo mod: 0.39; hDAT+cocaine: -0.23; CYP2C9 inhib: 6; CYP2C9 activ: 0.9; CYP2C19 act: 0.9

What do the screens show for `Cc1cc(NC(=O)CCC(=O)N(c2ccccc2)C(C(=O)NCC2CCCO2)c2cccnc2)no1` (stereo not given)?
CYP2C19 inhib: -10; hDAT+cocaine: -1.1; CYP2C9 inhib: 3; CYP2C9 activ: 1; CYP2C19 act: 1.1

Results for O=C(NCCCN1CCOCC1)c1ccc(-n2nc(C(F)(F)F)cc2-c2cccs2)cc1 ?
CYP2C19 inhib: 42; hDAT+cocaine: 1.2; CYP2C9 inhib: 65*; CYP2C9 activ: 0.3; CYP2C19 act: 0.6

How did N#CCCN1CCN(C(=S)c2ccc(-c3ccc(Cl)c(Cl)c3)o2)CC1 do in these assays?
CYP2C19 inhib: 47; D1 allo mod: -0.039; hDAT+cocaine: 1.3; CYP2C9 inhib: 61*; CYP2C9 activ: 0.4; CYP2C19 act: 0.5

How did COc1ccc(-c2nc(SC)n(S(=O)(=O)c3ccccc3)n2)cc1 do in these assays?
CYP2C19 inhib: 69*; D1 allo mod: 1.9; hDAT+cocaine: 0.019; CYP2C9 inhib: 62*; CYP2C9 activ: 0.4; CYP2C19 act: 0.3

What do the screens show for `CCC(C)[C@H]1CN=C(N)N1CCc1cc(C(F)(F)F)cc(C(F)(F)F)c1` (stereo not given in full)?
hDAT+cocaine: 0.014

Results for COc1ccccc1NC(=S)NCCc1c[nH]c2ccccc12 ?
CYP2C19 inhib: 86*; hDAT+cocaine: 0.27; CYP2C9 inhib: -135; CYP2C9 activ: 2.4*; CYP2C19 act: 0.1

How did COc1ccc(CNC(=O)C(c2ccc(C)o2)N(C(=O)c2csnn2)c2ccc(C(C)C)cc2)cc1 (stereo not given) do in these assays?
CYP2C19 inhib: 51*; hDAT+cocaine: 1.1; CYP2C9 inhib: 52*; CYP2C9 activ: 0.5; CYP2C19 act: 0.5

What do the screens show for `Cc1ccc2nc(NC(=O)CNS(=O)(=O)c3ccc(Br)s3)sc2c1`?
CYP2C19 inhib: 21; D1 allo mod: -0.47; hDAT+cocaine: -0.22; CYP2C9 inhib: 63*; CYP2C9 activ: 0.4; CYP2C19 act: 0.8

Results for COc1ccccc1C(=O)N1CCN(c2cccc(C(F)(F)F)c2)CC1 ?
CYP2C19 inhib: 92*; D1 allo mod: -1.3; hDAT+cocaine: 0.11; CYP2C9 inhib: 68*; CYP2C9 activ: 0.3; CYP2C19 act: 0.1

Results for O=C(NCCN1CCOCC1)Nc1ccc(Cl)cc1 ?
CYP2C19 inhib: 9; D1 allo mod: 0.19; hDAT+cocaine: 0.31; CYP2C9 inhib: 4; CYP2C9 activ: 1; CYP2C19 act: 0.9

What do the screens show for `S=C(NCCSCc1ccc(Cl)cc1Cl)Nc1ccccc1`?
CYP2C19 inhib: 52*; hDAT+cocaine: 0.11; CYP2C9 inhib: -131; CYP2C9 activ: 2.3*; CYP2C19 act: 0.5

Results for C=C(C)Cn1c(SCC)nc2ccccc2c1=O ?
CYP2C19 inhib: 88*; D1 allo mod: 5; hDAT+cocaine: -0.81; CYP2C9 inhib: 35; CYP2C9 activ: 0.7; CYP2C19 act: 0.1

What do the screens show for `CCC1(C)CC(C(CC(=O)O)c2ccc(C)cc2)CCO1` (stereo not given)?
CYP2C19 inhib: 29; hDAT+cocaine: -0.066; CYP2C9 inhib: 49; CYP2C9 activ: 0.5; CYP2C19 act: 0.7

What do the screens show for `COc1cc2c3nnc(-c4ccc(F)cc4)c-3cn(Cc3ccccc3)c2cc1OC`?
CYP2C19 inhib: 3; hDAT+cocaine: 0.54; CYP2C9 inhib: 29; CYP2C9 activ: 0.7; CYP2C19 act: 1

What do the screens show for `COc1cccc(C(=O)Nc2ccc(C)cc2)c1`?
CYP2C19 inhib: 24; D1 allo mod: -4.5*; hDAT+cocaine: 1.3; CYP2C9 inhib: -6; CYP2C9 activ: 1.1; CYP2C19 act: 0.8

Results for O=C(CN(Cc1ccco1)C(=O)CNS(=O)(=O)c1ccccc1)NCc1ccc(F)cc1 ?
CYP2C19 inhib: 61*; D1 allo mod: -0.054; hDAT+cocaine: 0.19; CYP2C9 inhib: 62*; CYP2C9 activ: 0.4; CYP2C19 act: 0.4

Results for COC(=O)c1cccc(S(=O)(=O)N2CCC(c3nc4ccccc4o3)CC2)c1 ?
hDAT+cocaine: -0.015
